Experimental data published in the supplement of paper PMC7411054.

Assays:
Assay in all cases: phenotypically active (imaging signature differs from DMSO and reproducible) at any of 0.3-9 uM (binary (1 = active, 0 = inactive)); higher = active
Conditions in all cases: treatment time: 24 h
[1] = test system: A549-ACTB-RAB5A
Procedure, shortened: (§1)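 Phenotypic activity depended on meeting both a deviation and a reproducibility criterion. The fifteen gene-edited A549, HepG2 and WPMY1 reporter lines were treated at 0.3, 1, 3 or 9 µM for 24 h, four wells each, then imaged live with features normalised to solvent control wells. Deviation required ≥3 of 4 wells past the 95th percentile of control Euclidean distances, and reproducibility a median replicate Pearson correlation above the 95th percentile of non-replicates.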

[2] = test system: A549-CANX-COX4
Procedure, shortened: as §1

[3] = test system: A549-GM130-SQSTM1
Procedure, shortened: as §1

[4] = test system: A549-TP53BP1-CLTA
Procedure, shortened: as §1

[5] = test system: A549-TUBA1B-RELA
Procedure, shortened: as §1

[6] = test system: HepG2-ACTB-RAB5A
Procedure, shortened: as §1

[7] = test system: HepG2-CANX-COX4
Procedure, shortened: as §1

[8] = test system: HepG2-GM130-SQSTM1
Procedure, shortened: as §1

[9] = test system: HepG2-TP53BP1-CLTA
Procedure, shortened: as §1

[10] = test system: HepG2-TUBA1B-RELA
Procedure, shortened: as §1

[11] = test system: WPMY1-ACTB-RAB5A
Procedure, shortened: as §1

[12] = test system: WPMY1-CANX-COX4
Procedure, shortened: as §1

[13] = test system: WPMY1-GM130-SQSTM1
Procedure, shortened: as §1

[14] = test system: WPMY1-TP53BP1-CLTA
Procedure, shortened: as §1

[15] = test system: WPMY1-TUBA1B-RELA
Procedure, shortened: as §1

Measured: phenotypically active

O=C(O)CCc1ccccc1 [Hydrocinnamic acid]
inactive: [1] 0 | [2] 0 | [3] 0 | [4] 0 | [5] 0 | [6] 0 | [7] 0 | [8] 0 | [9] 0 | [10] 0 | [11] 0 | [12] 0 | [13] 0 | [14] 0 | [15] 0

CN1C(=O)CC(C)(c2ccccc2)C1=O (stereo not given) [methsuximide]
inactive: [1] 0 | [2] 0 | [3] 0 | [4] 0 | [5] 0 | [6] 0 | [7] 0 | [8] 0 | [9] 0 | [10] 0 | [11] 0 | [12] 0 | [13] 0 | [14] 0 | [15] 0

NC(=O)c1cn(Cc2c(F)cccc2F)nn1 [rufinamide]
inactive: [1] 0 | [2] 0 | [3] 0 | [4] 0 | [5] 0 | [6] 0 | [7] 0 | [8] 0 | [9] 0 | [10] 0 | [11] 0 | [12] 0 | [13] 0 | [14] 0 | [15] 0

CCOc1cc([C@@H](CS(C)(=O)=O)N2C(=O)c3cccc(NC(C)=O)c3C2=O)ccc1OC [apremilast]
inactive: [1] 0 | [2] 0 | [3] 0 | [4] 0 | [5] 0 | [6] 0 | [7] 0 | [8] 0 | [9] 0 | [10] 0 | [11] 0 | [12] 0 | [13] 0 | [14] 0 | [15] 0

C[N+]1(C)CCC(=C(c2ccccc2)c2ccccc2)CC1 [diphemanil]
inactive: [1] 0 | [2] 0 | [3] 0 | [4] 0 | [5] 0 | [6] 0 | [7] 0 | [8] 0 | [9] 0 | [10] 0 | [11] 0 | [12] 0 | [13] 0 | [14] 0 | [15] 0

COc1cc(O)c2c(c1C1CCCN1)OC(c1ccc(O)cc1)CC2 (stereo not given) [Vochysine (4 dia/énantio)]
inactive: [1] 0 | [2] 0 | [3] 0 | [4] 0 | [5] 0 | [6] 0 | [7] 0 | [8] 0 | [9] 0 | [10] 0 | [11] 0 | [12] 0 | [13] 0 | [14] 0 | [15] 0

CCOCCn1c(N2CCCN(C)CC2)nc2ccccc21 [emedastine]
inactive: [1] 0 | [2] 0 | [3] 0 | [4] 0 | [5] 0 | [6] 0 | [7] 0 | [8] 0 | [9] 0 | [10] 0 | [11] 0 | [12] 0 | [13] 0 | [14] 0 | [15] 0

O=C1CCc2cc(OCCCCc3nnnn3C3CCCCC3)ccc2N1 [Cilostazol]
inactive: [1] 0 | [2] 0 | [3] 0 | [4] 0 | [5] 0 | [6] 0 | [7] 0 | [8] 0 | [9] 0 | [10] 0 | [11] 0 | [12] 0 | [13] 0 | [14] 0 | [15] 0

CC(=O)Oc1ccccc1C(=O)O [aspirin]
inactive: [1] 0 | [2] 0 | [3] 0 | [4] 0 | [5] 0 | [6] 0 | [7] 0 | [8] 0 | [9] 0 | [10] 0 | [11] 0 | [12] 0 | [13] 0 | [14] 0 | [15] 0

CC(C)N(CCC(=O)c1ccc2ccccc2c1)Cc1ccccc1
inactive: [1] 0 | [2] 0 | [3] 0 | [4] 0 | [5] 0 | [6] 0 | [7] 0 | [8] 0 | [9] 0 | [10] 0 | [11] 0 | [12] 0 | [13] 0 | [14] 0 | [15] 0

C/N=C(\NC#N)NCCSCc1nc[nH]c1C [cimetidine]
inactive: [1] 0 | [2] 0 | [3] 0 | [4] 0 | [5] 0 | [6] 0 | [7] 0 | [8] 0 | [9] 0 | [10] 0 | [11] 0 | [12] 0 | [13] 0 | [14] 0 | [15] 0

Cn1c(=O)c2[nH]cnc2n(C)c1=O [Aminophylline]
inactive: [1] 0 | [2] 0 | [3] 0 | [4] 0 | [5] 0 | [6] 0 | [7] 0 | [8] 0 | [9] 0 | [10] 0 | [11] 0 | [12] 0 | [13] 0 | [14] 0 | [15] 0

Nc1ccc(O)c(C(=O)O)c1 [mesalazine]
inactive: [1] 0 | [2] 0 | [3] 0 | [4] 0 | [5] 0 | [6] 0 | [7] 0 | [8] 0 | [9] 0 | [10] 0 | [11] 0 | [12] 0 | [13] 0 | [14] 0 | [15] 0

Clc1cccc(Nc2nnc(-c3ccccc3)c3ccccc23)c1
inactive: [1] 0 | [2] 0 | [3] 0 | [4] 0 | [5] 0 | [6] 0 | [7] 0 | [8] 0 | [9] 0 | [10] 0 | [11] 0 | [12] 0 | [13] 0 | [14] 0 | [15] 0

Nc1ncnc2c1cnn2-c1ccccc1
inactive: [1] 0 | [2] 0 | [3] 0 | [4] 0 | [5] 0 | [6] 0 | [7] 0 | [8] 0 | [9] 0 | [10] 0 | [11] 0 | [12] 0 | [13] 0 | [14] 0 | [15] 0

CCOC(=O)C(C)(C)Oc1ccc(Cl)cc1 [Clofibrate]
inactive: [1] 0 | [2] 0 | [3] 0 | [4] 0 | [5] 0 | [6] 0 | [7] 0 | [8] 0 | [9] 0 | [10] 0 | [11] 0 | [12] 0 | [13] 0 | [14] 0 | [15] 0

CC(=O)[C@H]1CC[C@H]2[C@@H]3CCC4=CC(=O)CC[C@]4(C)[C@H]3CC[C@]12C [progesterone]
inactive: [1] 0 | [2] 0 | [3] 0 | [4] 0 | [5] 0 | [6] 0 | [7] 0 | [8] 0 | [9] 0 | [10] 0 | [11] 0 | [12] 0 | [13] 0 | [14] 0 | [15] 0

CN(N=O)C(=O)N[C@@H](C=O)[C@@H](O)[C@H](O)[C@H](O)CO.CN(N=O)C(=O)N[C@H]1C(O)O[C@H](CO)[C@@H](O)[C@@H]1O [streptozotocin]
inactive: [1] 0 | [2] 0 | [3] 0 | [4] 0 | [5] 0 | [6] 0 | [7] 0 | [8] 0 | [9] 0 | [10] 0 | [11] 0 | [12] 0 | [13] 0 | [14] 0 | [15] 0

CCCCN1CCCCC1C(=O)Nc1c(C)cccc1C (stereo not given) [bupivacaine]
inactive: [1] 0 | [2] 0 | [3] 0 | [4] 0 | [5] 0 | [6] 0 | [7] 0 | [8] 0 | [9] 0 | [10] 0 | [11] 0 | [12] 0 | [13] 0 | [14] 0 | [15] 0

CCCCOc1cc(C(=O)OCCN(CC)CC)ccc1N [oxybuprocaine]
inactive: [1] 0 | [2] 0 | [3] 0 | [4] 0 | [5] 0 | [6] 0 | [7] 0 | [8] 0 | [9] 0 | [10] 0 | [11] 0 | [12] 0 | [13] 0 | [14] 0 | [15] 0

COc1ccc(C2=N[C@H](c3ccc(Cl)cc3)[C@H](c3ccc(Cl)cc3)N2C(=O)N2CCNC(=O)C2)c(OC(C)C)c1 [Nutlin-3]
inactive: [1] 0 | [2] 0 | [3] 0 | [4] 0 | [5] 0 | [6] 0 | [7] 0 | [8] 0 | [9] 0 | [10] 0 | [11] 0 | [12] 0 | [13] 0 | [14] 0 | [15] 0

Cc1[nH]c(=O)c(C#N)cc1-c1ccncc1 [Milrinone]
inactive: [1] 0 | [2] 0 | [3] 0 | [4] 0 | [5] 0 | [6] 0 | [7] 0 | [8] 0 | [9] 0 | [10] 0 | [11] 0 | [12] 0 | [13] 0 | [14] 0 | [15] 0

COc1ccccc1OCC(O)CN1CCN(CC(=O)Nc2c(C)cccc2C)CC1 (stereo not given) [ranolazine]
inactive: [1] 0 | [2] 0 | [3] 0 | [4] 0 | [5] 0 | [6] 0 | [7] 0 | [8] 0 | [9] 0 | [10] 0 | [11] 0 | [12] 0 | [13] 0 | [14] 0 | [15] 0
